According to PubChem BioAssay AID597 (National Center for Advancing Translational Sciences (NCATS), 2007):
The whole screen tested about 68,000 compounds, of which about 60 (0.09%) were called active. Calls come from the whole dose curve; as a rule, active = well fitted curve in the direction sought with a large enough effect; inconclusive = small, poorly fitted or top-dose-only effect; inactive = flat fitted curve, though single readings scatter. Not all results are given here.

assay: qHTS Assay for Epigenetic Modulators; conditions: mouse C127i GFP locus derepression, cytometry, 30 h; series mostly up to 46.1 µM; note: % of control where 0% means no effect
Source text: NIH Molecular Libraries Screening Centers Network [MLSCN] NIH Chemical Genomics Center [NCGC] MLSCN Grant: 1 X01 MH079860-01 Assay Provider: Elisabeth D. Martinez, University of Texas SW Medical Center NCGC Assay Overview: The Locus Derepression assay detects the derepression of a GFP reporter that is stably integrated in a region of the genome of murine c127i mammary cells that is presumably silenced. GFP transcription in this construct is controlled by a CMV promoter, which normally is strong and constitutively active. However, this line was selected for lack of constitutive expression of the GFP protein. GFP production can be induced by incubating the cells with histone deacetylase or DNA methyltransferase inhibitors. Compounds that cause derepression of the locus to express GFP are identified by enumerating GFP positive cells using a laser-scanning microplate cytometer. For further details of this screen and follow-up characterization, see R.L. Johnson, W. Huang, A. Jadhav, C.P. Austin, J. Inglese, E.D. Martinez, A Quantitative High-Throughput Screen Identifies Potential Epigenetic Modulators of Gene Expression, Analytical Biochemistry (2008) 375(2):237-48.
NCGC Assay Protocol Summary: Two hundred and fifty cells in 5 uL per well were dispensed into black, clear-bottom 1536-well plates. Twenty-three nL compound was transferred to the assay plate and cells were incubated 30 hours at 37 C. Medium was removed, cells were washed two times with PBS, and GFP-positive cells were enumerated as fluorescent objects between the sizes of 20 to 120 um width and depth using an Acumen Explorer. Keywords: NIH Roadmap, MLSCN, MLI, MLSMR, qHTS, NCGC, qHTS, HDAC, DNMT, HAT, DNA methyltransferases, histone acetyl transferases, histone deacetylases

GFP derepression (activation), inactive:
COc1ccc(CNC(=O)C2CCN(S(=O)(=O)N3CCOCC3)CC2)cc1, COc1ccc(C(CC(=O)O)NC(=O)Cc2ccccc2)cc1 (centres undefined), COC(=O)c1ccc(N(CC(=O)NC2CCCC2)C(=O)CNC(=O)c2ccco2)cc1, COc1ccc2[nH]c3c(=O)n(Cc4ccco4)cnc3c2c1, CCCSc1nc2c(c(=O)n(C)c(=O)n2C)n1Cc1ccc(C)cc1, O=C(CN1CCN(C(=O)c2cccc(F)c2)CC1)Nc1ccccc1F, Cc1cc(N(C)C)cc(C)[n+]1[O-], O=C(c1cccc(F)c1)N1CCC2(CCCN(Cc3ccncc3)C2)CC1 0% [at 9.22 µM], O=c1[nH]c(=O)n([C@H]2C[C@H](O)[C@H](CO)O2)cc1Br, Cc1cccc(NC(=O)CSc2nc3c(c(=O)[nH]2)CCC3)c1C, Cc1nn(-c2ccccc2)c2[nH]c(C(F)(F)F)cc(=O)c12, COC(=O)c1cc(C(=O)OC)cc(N2C(=O)CC(N3CCN(c4ccccc4)CC3)C2=O)c1 (centres undefined), CSCCC(NS(=O)(=O)/C=C/c1ccccc1)C(=O)N1CCC(C)CC1 (centres undefined), C=CCc1cccc2cc(C(=O)OCC)c(=O)oc12, COC(=O)c1ccc(CSc2ccccc2C)o1, CCN(c1ccccc1)S(=O)(=O)c1cccc(C(=O)O)c1, COCCn1c(=O)c(-c2cccs2)nc2cnc(N3CCN(C)CC3)nc21 -2.7% [at 9.22 µM], CN(Cc1ccco1)c1ncncc1-c1ccoc1 3.4% [at 9.22 µM], CN/C(=C\[N+](=O)[O-])NCCSCc1csc(CN(C)C)n1, Cc1cccc(Cn2c(N3CCN(c4ccccc4)CC3)nc3c2c(=O)n(C)c(=O)n3C)c1, O=C(c1ccc(=O)[nH]c1)N(Cc1ccco1)C1(C(=O)NC2CCCCC2)CCCCC1, CCCCC(CC)C(=O)Nc1ccc(Cl)cn1 (centres undefined), O=C(Nc1ccccc1)N[C@H]1C[C@H](C(=O)O)Nc2cc(Cl)cc(Cl)c21, CC1(C)CC(=O)c2cc(OCC(=O)NCC3CCCO3)ccc2O1 (centres undefined), COc1ccccc1CN1CC2(CCN(S(=O)(=O)c3ccccc3)CC2)C1 -2.3% [at 9.22 µM], COc1ccc2[nH]c3cc4c(=O)c5cc(OC)ccc5[nH]c4cc3c(=O)c2c1 1.1% [at 9.22 µM], Oc1c(C(c2ccccn2)N2CCOCC2)ccc2cccnc12 (centres undefined), Cc1ccc(C(c2nnnn2C(C)(C)C)N2CCc3ccccc3C2)cc1 (centres undefined), CCOC(=O)C1(C(F)(F)F)N=C(N(C)C)OC(N(C)C)=N1, CCC[C@H]1C(=O)N2C(N(C)C)=Nc3ccc(C)cc3N2C1=O, Cc1cc(N2CCCCC2)nc2ccc(Cc3ccc4nc(N5CCCCC5)cc(C)c4c3)cc12 -2.2% [at 9.22 µM], CCOCC(=O)Nc1cc(OC)c(Cl)cc1OC, COCc1nc2ccccc2n1Cc1ccccc1Br, O=C(NC1CCCCC1)n1c(=O)oc2cc(S(=O)(=O)N3CCCCC3)ccc21, COCCn1c(=O)c(-c2cccs2)nc2cncnc21 2.3% [at 9.22 µM], O=C(COC(=O)c1ccc2c(c1)OCCO2)NCc1ccccc1, Cc1ccccc1-c1nc(N(C)Cc2ccco2)c2ccccc2n1 -2.9% [at 9.22 µM], COCCn1c(=O)c(-c2ccc(OC)cc2)nc2cnc(Oc3cccc(Cl)c3)nc21 -2.7% [at 9.22 µM], O=c1c(-c2ccc(F)cc2)nc2cnc(N3CCOCC3)nc2n1-c1ccccc1 2.3% [at 9.22 µM], NC(=O)C1(N2CCCCC2)CCN(C(=O)c2ccc(C#Cc3ccccc3)o2)CC1, Nc1ccc(-c2nnc(-c3ccc(-c4ccccc4)cc3)o2)cc1, COc1ccc(Cl)cc1NC(=O)C1CC(=O)N(c2ccc(F)cc2)C1 (centres undefined), CC1C(c2ccccc2)=[N+]([O-])C2(CCCC2)N1O (centres undefined), S=c1c2[nH]cnc2ncn1CCSc1ncnc2nc[nH]c12 3.4% [at 9.22 µM], CN1CCN(c2ncncc2-c2ccc(C(=O)N(C)C)cc2)CC1 -2.3% [at 9.22 µM], CCCCCNC(=O)Cc1ccc(OC)cc1, COC(=O)c1ccc(CSc2nncn2C)cc1, CC(C)(C)NC(=O)NC(=O)COC(=O)Cn1c(C(F)(F)F)nc2ccccc21, CC(C)[C@H](CO)Nc1nc(Nc2cc(N)cc(Cl)c2)c2ncn(C(C)C)c2n1, C[C@@H](N)[C@@H](C)Cc1ccccc1 0% [at 9.22 µM], Cc1cc(NC(=O)CCC(=O)N(c2ccccc2)C(C(=O)NC2CCCC2)c2ccncc2)no1 (centres undefined), COc1ccc(C(=O)N2CCC3(CCCN(C(c4ccccc4)c4ccccc4)C3)CC2)cc1 -2.3% [at 9.22 µM], COc1ccc(-c2cc(C(F)(F)F)n3nc(C(=O)N4CCOCC4)c(Cl)c3n2)cc1, O=C(CS(=O)(=O)c1cn(Cc2cccc(F)c2)c2ccccc12)N1CCCCC1, O=C(O)c1ccc(COc2c(F)c(F)cc(F)c2F)o1, Cc1ccc(Oc2nc3ccccc3n3c(C)nnc23)cc1, CCC(c1nnnn1C1CCCC1)N1CCN(C(=O)c2ccco2)CC1 (centres undefined), O=C(COc1ccc(F)cc1)N(CC1=CCS(=O)(=O)C1)c1ccccc1, Cc1ccc(S(=O)(=O)N2CCC(C(=O)N[C@@H](C)C(=O)NCCc3ccccc3)CC2)cc1, O=C(N1CCOCC1)N1CCOCC1, CC(C)Cc1nc(N2CCOCC2)c(C#N)c2c1CCC2, CCCCCCCCCCCC(=O)O[C@H](CC(=O)O)C[N+](C)(C)C, Cc1noc(C)c1-c1nc(Nc2ccccc2)c2ccccc2n1 -2.9% [at 9.22 µM], O=C(O)c1nn(-c2ccc(Cl)cc2)c2c1C(=O)c1ccccc1C2=O 4.5% [at 9.22 µM]
